The whole screen tested about 220,000 compounds, of which about 300 (0.14%) were called active.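 Rule for the calls: active = inhibition of at least 40%; inactive = inhibition below 40%.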 This excerpt belongs to a sample that is enriched for actives.
Molecular target: Coagulation factor XI (Homo sapiens) (UniProt P03951)
Test: factor XIa enzyme inhibition, large library – biochemical, 1536-well, primary screen (AID 798);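 note: fluorescence of freed AMC excited at 355 nm; 0% = enzyme without compound and 100% = no enzyme blank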
Settings: purified FXIa, Boc-Glu-Ala-Arg-AMC fluorogenic substrate; at 5 µM; hits give high values

Sequence of Coagulation factor XI (Homo sapiens) (P03951 19-387 limits assumed): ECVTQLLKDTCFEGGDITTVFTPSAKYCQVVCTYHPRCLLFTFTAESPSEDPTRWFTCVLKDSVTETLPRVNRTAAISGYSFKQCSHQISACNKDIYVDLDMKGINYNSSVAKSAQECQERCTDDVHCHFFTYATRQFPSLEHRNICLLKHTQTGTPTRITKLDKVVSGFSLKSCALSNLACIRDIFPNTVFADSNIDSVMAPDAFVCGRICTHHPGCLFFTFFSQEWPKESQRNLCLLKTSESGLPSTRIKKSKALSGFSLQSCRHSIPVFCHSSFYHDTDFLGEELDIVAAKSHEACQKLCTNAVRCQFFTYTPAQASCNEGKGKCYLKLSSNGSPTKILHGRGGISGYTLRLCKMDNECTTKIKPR
Sequence of Coagulation factor XI (Homo sapiens) (P03951 388-625 limits assumed): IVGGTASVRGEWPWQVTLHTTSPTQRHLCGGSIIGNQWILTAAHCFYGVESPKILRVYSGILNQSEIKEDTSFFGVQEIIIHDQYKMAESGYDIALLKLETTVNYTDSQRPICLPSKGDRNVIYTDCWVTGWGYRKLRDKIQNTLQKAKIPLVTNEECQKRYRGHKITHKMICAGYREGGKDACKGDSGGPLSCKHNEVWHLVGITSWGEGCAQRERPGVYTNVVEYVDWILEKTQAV

| SMILES | inhibition |
| --- | --- |
| CN(C)/N=C/c1cc(Cl)cc([N+](=O)[O-])c1O | 2.99% (inactive) |
| O=C(Cc1ccccc1)Nc1c(C(=O)N2CCCCCC2)cnn1-c1ccccc1 | -2.02% (inactive) |
| CC(C)n1c(O)c(N=Nc2ccccn2)c2ccccc21 | 0.21% (inactive) |
| NS(=O)(=O)c1ccc(CCNC(=O)NC2CCCCC2)cc1 | 3.22% (inactive) |
| Cc1nc2cc(NC(=O)NC3CC3)ccc2n1C | -5.28% (inactive) |
| CCC(C(=O)Nc1ccc2c(c1)OCCO2)c1ccccc1 (stereo unspecified) | -1.53% (inactive) |
| CC(C)Cc1nnc(NC(=O)CCC(=O)Nc2ccc3cn[nH]c3c2)s1 | 5.73% (inactive) |
| CC(C(=O)NCC1CCCCC1)N(C)Cc1cccc(Cl)c1 (stereo unspecified) | 0.53% (inactive) |
| CN1CCN(C(=O)CCc2ncc(C(F)(F)F)cc2Cl)CC1 | 7.14% (inactive) |
| C#CCOCCOCCOCCNc1nc(N2CCN(C(=O)[C@H](CCC(=O)O)n3cc(C(N)CO)nn3)CC2)nc(N2CCN(C(=O)[C@H](CCCCN)n3cc(C(N)CC(C)C)nn3)CC2)n1 (stereo partly specified) | 0.58% (inactive) |
| O=C(NCc1cccs1)c1cc(-c2ccccn2)nc2ccc(Br)cc12 | -1.15% (inactive) |
| C#CCNc1ccc(C(=O)OCC)cc1 | 0.47% (inactive) |
| O=c1[nH]c(SCc2cccc(F)c2)nc2ccccc12 | -1.03% (inactive) |
| CCOCCn1c(-c2ccccc2)nc2ccccc21 | 0.72% (inactive) |
| OC(c1nc2ccccc2[nH]1)C(O)C(O)C(O)c1nc2ccccc2[nH]1 (stereo unspecified) | 1.7% (inactive) |
| Cc1nc(N)[nH]c(=O)c1Oc1cccc(C(F)(F)F)c1 | -2.42% (inactive) |
| COc1ccc(OC)c(Cc2nnc(CCC(=O)NC3CCCC3)o2)c1 | 4.91% (inactive) |
| O=C(C1CCN(C2CCN(Cc3cccc4c3OCO4)CC2)CC1)N1CCOCC1 | -4.01% (inactive) |
| COc1c(C)cc(C(=O)C2CCCN(S(=O)(=O)c3c(C)noc3C)C2)cc1C (stereo unspecified) | 102% (active) |
| O=C(NCc1ccccc1Cl)NC(=O)c1csc([N+](=O)[O-])c1 | -0.45% (inactive) |
| N#Cc1ccccc1NC(=O)COc1c(Br)cc(Br)c2cccnc12 | 0.52% (inactive) |
